Measured values from PubChem BioAssay (NCATS).
Inconclusive results are not listed. Calls of active or inactive are those of the source. Unless noted, the call rests on the fitted dose curve; in most records, active means well fitted curve in the direction sought with a large enough effect; inconclusive means small, poorly fitted or top-dose-only effect, or another doubt; inactive means no such curve, though single readings can be large; an effect the other way counts as inactive or inconclusive.

Key:
[1] = High Content Imaging Cell-Based qHTS for Inhibitors of the mTORC1 Signaling Pathway in MEF Cells (AID 2667); further: potency means the concentration at half of the fitted maximal effect
In short: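 Fixed-cell imaging of phospho-S6 (Ser235/236, Alexa-488) after 24 hrs of compound treatment at 37 degree Celsius. Signal was normalized to Hoechst, and thresholds from the highest and lowest wells split cells into % active versus % non-active.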

[2] = Cytometry Cell-Based qHTS for Inhibitors of the mTORC1 Signaling Pathway in MEF cells (AID 2668); further: potency means the concentration at half of the fitted maximal effect
In short: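 MEFs (Tsc2-/-, p53-/- stably expressing WT Tsc2) treated 24 h at 37 degree Celsius, fixed, stained with Alexa-488 anti-phospho-rpS6 Ser235/236 and propidium iodide; Acumen laser scanning. Reported as % positive cells, phospho-S6 normalized to PI.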

[3] = molecular target: Ubiquitin carboxyl-terminal hydrolase 2 (Homo sapiens) (UniProt O75604); assay: qHTS Validation Assay for Inhibitors of Ubiquitin-specific Protease USP2a Using CHOP2 as the Reporter (AID 463106)
In short: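 Inhibition is expressed relative to NEM as the full-inhibition control, with concentration-response curves classed by fit quality, magnitude and activity. Enzyme (USP2 core, 10nM) meets 25nM Ub-CHOP2 after compound preincubation; readings are taken at 60min.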

[4] = molecular target: DNA polymerase III PolC-type (Bacillus subtilis (strain 168)) (UniProt P13267); assay: qHTS Validation Assay for the Inhibitors of DNA Replication in Gram-Positive Bacteria (AID 485295);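 further: PicoGreen fluorescence of double-stranded DNA made on primed circular M13 template; series mostly up to about 57 µM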
In short: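 Reconstituted B. subtilis Pol III holoenzyme (PolC, beta clamp, SSB, primase) preincubated with compound, then M13Gori single-stranded circular template with dNTPs/NTPs added; room temperature reaction. Stopped with EDTA/PicoGreen; dsDNA fluorescence read, EDTA as full-inhibition control.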

[5] = molecular target: Tumor susceptibility gene 101 protein (Homo sapiens) (UniProt Q99816); assay: qHTS Validation Assay for Iinhibitors of HIV-1 Budding by Blocking the Interaction of PTAP/TSG101 (AID 485342; calls by dose curve)
In short: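 Tsg101 binding domain (10 uM) with FITC-labeled PTAP peptide (50 nM) in HEPES pH 7.5 buffer, 20 min at r.t. with compounds. Binding measured by fluorescence polarization.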

[6] = qHTS Validation Assay to Find Inhibitors of Chronic Active B-Cell Receptor Signaling (AID 485345; active means well fitted curve in the direction sought with a large enough effect in the main read-out, with a control signal flat, not every such curve was filed as active)
In short: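 TMD8 ABC-DLBCL cells with dox-inducible green luciferase–IκBα fusion and red native luciferase; compounds 46 uM–3 nM, 4 h at 37C with doxycycline in 0.5% FBS IMDM. Green/red ratio normalized to basal and 10 uM MG-132.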

[7] = molecular target: Beta-2 adrenergic receptor (Homo sapiens) (UniProt P07550); assay: qHTS validation assay of beta-arrestin-biased ligands of beta2-adrenergic receptor (AID 485366)
In short: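 Agonist activity is measured as luciferase luminescence downstream of beta-arrestin recruitment to recombinant beta2-AR in Tango cells. Exposure lasts 18 hr at 37 degrees C, and curves are categorized by r2, response size and activity.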

[8] = Quantitative high throughput screen for delayed death inhibitors of the malarial parasite plastid, 96 hour incubation (AID 488745); further: potency means the concentration at half of the fitted maximal effect; nearly all actives have a fitted effect of over 70% in size
In short: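 Readout is firefly luciferase luminescence from an integrated reporter in P. falciparum; lower signal marks inhibited growth. Cultures at 2% hematocrit and 0.1% parasitemia were treated with compound across two generations (96 h, 37 C, 5% CO2).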

[9] = molecular target: ATP-dependent 6-phosphofructokinase (Trypanosoma brucei brucei) (UniProt O15648); assay: qHTS Validation Assay to Find Inhibitors of T. brucei phosphofructokinase (AID 485368); further: potency means the concentration at half of the fitted maximal effect
In short: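 Inhibition derived from concentration-response curves of luminescence, ranked by r2, response size and curve class; the underlying reaction used 1.25 nM PFK, 0.1 mM ATP and 0.5 mM F6P, 45 min, room temperature.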

[10] = Validation screen for small molecules that induce DNA re-replication in MCF 10A normal breast cells (AID 463097); further: nearly all actives have a fitted effect of over 60% in size
In short: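 MCF 10A cells exposed to compound 48 hr at 37 C, 5% CO2, then Hoechst-stained 40 min. Laser-scanning imaging of nuclear DNA content (405 nm ex, 500-530 nm em); re-replication scored as rise in nuclei with elevated fluorescence intensity.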

Measured: Potency

Chain of Ubiquitin carboxyl-terminal hydrolase 2 (Homo sapiens) (O75604 whole entry, looked up): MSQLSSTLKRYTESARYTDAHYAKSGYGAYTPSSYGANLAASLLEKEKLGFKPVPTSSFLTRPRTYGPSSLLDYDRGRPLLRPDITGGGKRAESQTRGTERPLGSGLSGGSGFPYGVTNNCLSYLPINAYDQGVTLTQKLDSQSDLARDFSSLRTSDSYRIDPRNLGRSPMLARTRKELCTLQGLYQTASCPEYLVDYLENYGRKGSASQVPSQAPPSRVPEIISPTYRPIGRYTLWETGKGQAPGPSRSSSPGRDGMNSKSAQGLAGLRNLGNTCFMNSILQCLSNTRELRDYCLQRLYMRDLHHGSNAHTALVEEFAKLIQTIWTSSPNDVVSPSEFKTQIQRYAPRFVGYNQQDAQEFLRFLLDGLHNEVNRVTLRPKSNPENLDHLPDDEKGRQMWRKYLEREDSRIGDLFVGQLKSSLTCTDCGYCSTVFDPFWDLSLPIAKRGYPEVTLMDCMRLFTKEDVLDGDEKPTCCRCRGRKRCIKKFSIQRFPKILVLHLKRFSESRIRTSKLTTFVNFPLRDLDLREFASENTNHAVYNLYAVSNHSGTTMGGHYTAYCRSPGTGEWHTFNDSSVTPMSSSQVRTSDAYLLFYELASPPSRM
Chain of DNA polymerase III PolC-type (Bacillus subtilis (strain 168)) (P13267 whole entry, looked up): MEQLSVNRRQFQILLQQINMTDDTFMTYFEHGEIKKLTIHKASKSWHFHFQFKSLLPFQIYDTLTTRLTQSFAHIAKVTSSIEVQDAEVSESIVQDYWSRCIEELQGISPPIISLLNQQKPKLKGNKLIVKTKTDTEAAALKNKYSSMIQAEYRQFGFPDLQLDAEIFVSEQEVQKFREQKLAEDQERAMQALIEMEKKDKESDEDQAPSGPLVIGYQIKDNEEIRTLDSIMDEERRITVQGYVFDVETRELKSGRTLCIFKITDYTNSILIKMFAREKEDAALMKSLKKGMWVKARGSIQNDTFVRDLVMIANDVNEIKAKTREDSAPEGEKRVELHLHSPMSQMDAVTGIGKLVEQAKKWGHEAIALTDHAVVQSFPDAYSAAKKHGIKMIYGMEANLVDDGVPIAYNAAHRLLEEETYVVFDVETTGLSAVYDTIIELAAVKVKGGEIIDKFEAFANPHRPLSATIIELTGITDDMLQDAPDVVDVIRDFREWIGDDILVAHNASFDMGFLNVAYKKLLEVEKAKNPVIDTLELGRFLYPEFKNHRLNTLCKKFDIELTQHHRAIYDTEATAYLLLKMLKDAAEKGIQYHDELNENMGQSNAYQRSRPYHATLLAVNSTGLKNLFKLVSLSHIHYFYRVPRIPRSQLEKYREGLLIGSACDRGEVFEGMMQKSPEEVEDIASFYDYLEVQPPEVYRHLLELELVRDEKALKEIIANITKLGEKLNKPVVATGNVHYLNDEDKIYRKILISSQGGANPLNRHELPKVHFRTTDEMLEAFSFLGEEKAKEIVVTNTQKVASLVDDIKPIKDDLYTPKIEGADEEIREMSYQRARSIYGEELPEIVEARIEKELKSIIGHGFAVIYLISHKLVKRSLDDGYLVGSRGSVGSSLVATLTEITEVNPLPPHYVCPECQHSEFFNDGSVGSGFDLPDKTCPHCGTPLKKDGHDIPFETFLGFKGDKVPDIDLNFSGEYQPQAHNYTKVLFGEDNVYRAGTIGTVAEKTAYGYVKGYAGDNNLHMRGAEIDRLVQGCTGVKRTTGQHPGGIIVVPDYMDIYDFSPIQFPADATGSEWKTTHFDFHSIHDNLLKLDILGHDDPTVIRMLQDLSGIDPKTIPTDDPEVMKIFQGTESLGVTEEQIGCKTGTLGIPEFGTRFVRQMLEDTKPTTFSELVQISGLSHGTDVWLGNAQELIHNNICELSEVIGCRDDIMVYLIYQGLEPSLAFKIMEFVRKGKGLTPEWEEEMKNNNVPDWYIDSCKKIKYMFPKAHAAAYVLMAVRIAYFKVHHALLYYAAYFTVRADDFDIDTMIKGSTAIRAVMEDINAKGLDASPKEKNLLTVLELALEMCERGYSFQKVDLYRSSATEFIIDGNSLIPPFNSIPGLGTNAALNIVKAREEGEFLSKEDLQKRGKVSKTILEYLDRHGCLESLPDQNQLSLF
Chain of Tumor susceptibility gene 101 protein (Homo sapiens) (Q99816 whole entry, looked up, the tested form may be a part): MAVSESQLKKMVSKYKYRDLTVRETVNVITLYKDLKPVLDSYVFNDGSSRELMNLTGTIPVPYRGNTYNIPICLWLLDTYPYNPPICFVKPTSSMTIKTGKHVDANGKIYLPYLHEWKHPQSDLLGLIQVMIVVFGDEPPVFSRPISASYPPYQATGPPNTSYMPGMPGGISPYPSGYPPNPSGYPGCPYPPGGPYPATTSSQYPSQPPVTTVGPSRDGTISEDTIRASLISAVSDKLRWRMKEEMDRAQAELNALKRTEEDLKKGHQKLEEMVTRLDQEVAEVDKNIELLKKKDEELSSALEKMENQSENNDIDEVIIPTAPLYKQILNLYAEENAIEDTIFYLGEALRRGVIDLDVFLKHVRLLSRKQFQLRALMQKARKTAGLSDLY
Chain of Beta-2 adrenergic receptor (Homo sapiens) (P07550 whole entry, looked up): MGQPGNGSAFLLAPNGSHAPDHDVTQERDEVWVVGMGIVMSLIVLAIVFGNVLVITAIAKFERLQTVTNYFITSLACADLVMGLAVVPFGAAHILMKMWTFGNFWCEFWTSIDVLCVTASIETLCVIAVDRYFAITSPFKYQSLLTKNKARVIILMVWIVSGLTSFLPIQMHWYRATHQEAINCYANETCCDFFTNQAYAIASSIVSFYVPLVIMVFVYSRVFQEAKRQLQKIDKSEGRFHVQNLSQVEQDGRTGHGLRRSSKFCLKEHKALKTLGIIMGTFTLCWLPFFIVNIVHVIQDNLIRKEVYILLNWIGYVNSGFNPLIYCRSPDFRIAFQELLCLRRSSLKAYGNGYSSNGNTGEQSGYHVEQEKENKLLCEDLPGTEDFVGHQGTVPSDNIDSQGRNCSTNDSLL
Chain of ATP-dependent 6-phosphofructokinase (Trypanosoma brucei brucei) (O15648 whole entry, looked up): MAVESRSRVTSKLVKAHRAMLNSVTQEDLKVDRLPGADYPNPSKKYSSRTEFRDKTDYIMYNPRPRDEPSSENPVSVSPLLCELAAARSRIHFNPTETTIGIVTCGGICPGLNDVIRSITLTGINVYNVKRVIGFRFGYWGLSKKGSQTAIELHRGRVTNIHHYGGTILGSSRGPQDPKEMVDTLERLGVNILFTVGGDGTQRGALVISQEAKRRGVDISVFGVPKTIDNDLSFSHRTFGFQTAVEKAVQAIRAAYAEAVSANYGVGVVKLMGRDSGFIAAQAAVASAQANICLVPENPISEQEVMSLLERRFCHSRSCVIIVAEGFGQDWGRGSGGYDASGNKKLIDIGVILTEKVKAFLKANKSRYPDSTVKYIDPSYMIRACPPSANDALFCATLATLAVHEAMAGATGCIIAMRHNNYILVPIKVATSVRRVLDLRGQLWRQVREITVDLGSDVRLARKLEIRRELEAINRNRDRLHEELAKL

CN1C2CC(OC(=O)[C@H](CO)c3ccccc3)CC1C1OC12 (some centres not stated)
not listed: [8] | [9] | [10]
inactive: all other assays above

NC(=O)C1=CN(C2OC(COP(=O)(O)OP(=O)(O)OC[C@H]3O[C@@H](n4cnc5c(N)ncnc54)[C@H](OP(=O)(O)O)[C@@H]3O)C(O)C2O)C=CC1 (some centres not stated)
inactive: [1] | [2] | [3] | [4] | [5] | [7]

CCCCCCCC/C=C\CCCCCCCC(=O)NCCO
active: [8] 2.94 µM
not listed: [9] | [10]
inactive: all other assays above

COc1ccc2c(c1)CCC1C2CC[C@@]2(C)C1CC[C@@H]2NCCCCCCN1C(=O)CCC1=O (some centres not stated)
active: [1] 3.69 µM | [2] 4.65 µM
inactive: [3] | [4] | [5] | [7]

CCCN(CC1CC1)c1nc(C)nc(Nc2c(Cl)cc(Cl)cc2Cl)c1Cl
not listed: [8] | [9] | [10]
inactive: all other assays above

Nc1ncnc2c1ncn2[C@@H]1O[C@H](COP(=O)(O)OP(=O)(O)OP(=O)(O)OP(=O)(O)OC[C@@H]2O[C@H](n3cnc4c(N)ncnc43)[C@@H](O)[C@H]2O)[C@@H](O)[C@H]1O
inactive: [1] | [2] | [3] | [4] | [5] | [7]

O=[N+]([O-])c1ccc(CSc2ncnc3c2ncn3[C@@H]2O[C@H](CO)[C@@H](O)[C@H]2O)cc1
inactive: [1] | [2] | [3] | [4] | [5] | [7]

CNC(=O)[C@H]1O[C@@H](n2cnc3c(NCc4cccc(I)c4)ncnc32)[C@H](O)[C@@H]1O
inactive: [1] | [2] | [3] | [4] | [5] | [7]

NCCCS(=O)(=O)O
not listed: [8] | [9] | [10]
inactive: all other assays above

Nc1nc(Cl)nc2c1ncn2[C@@H]1O[C@H](COP(=O)(O)OP(=O)(O)OP(=O)(O)O)[C@@H](O)[C@H]1O
inactive: [1] | [2] | [3] | [4] | [5] | [7]

S=C(S)OC1CC2CC1C1CCCC21 (configuration not stated)
inactive: [1] | [2] | [3] | [4] | [5] | [7]

CCNC(=O)[C@H]1O[C@@H](n2cnc3c(N)nc(NCCc4ccc(CCC(=O)O)cc4)nc32)[C@H](O)[C@@H]1O
inactive: [1] | [2] | [3] | [4] | [5] | [7]

O=C1/C(=C/c2ccsc2)CC/C1=C\c1cccs1
inactive: [1] | [2] | [3] | [4] | [5] | [7]

C=CC(=O)c1ccc(CCCCCC)cc1
inactive: [1] | [2] | [3] | [4] | [5] | [7]

C[N+]1(C)C2CC(OC(=O)[C@H](CO)c3ccccc3)CC1C1OC12 (some centres not stated)
not listed: [8] | [9] | [10]
inactive: all other assays above

CN(C)CCCO[C@@H]1[C@H]2OC(C)(C)O[C@H]2O[C@@H]1[C@H](O)CO
not listed: [8] | [9] | [10]
inactive: all other assays above

Cc1ccccc1CNc1ncnc2c1ncn2C1OC(CO)C(O)C1O (configuration not stated)
inactive: [1] | [2] | [3] | [4] | [5] | [7]

CCN(CC)c1ncnc2c1ncn2[C@@H]1O[C@H](COP(=O)(O)OP(=O)(O)C(Br)(Br)P(=O)(O)O)[C@@H](O)[C@H]1O
not listed: [8] | [9] | [10]
inactive: all other assays above

NC(=S)NCCC[C@H](N)C(=O)O
not listed: [8] | [9] | [10]
inactive: all other assays above

NCC1OC(O[C@H]2[C@H](O)[C@@H](OC3C(O)C(N)CC(N)C3OC3OC(CO)C(O)C(O)C3N)O[C@@H]2CO)C(N)C(O)C1O (some centres not stated)
not listed: [8] | [9] | [10]
inactive: all other assays above

OC[C@H]1O[C@@H](n2cnc3c(NC4CCCC4)ncnc32)[C@H](O)[C@@H]1O
inactive: [1] | [2] | [3] | [4] | [5] | [7]

OC[C@H]1O[C@@H](n2cnc3c(Nc4ccccc4)ncnc32)[C@H](O)[C@@H]1O
inactive: [1] | [2] | [3] | [4] | [5] | [7]

NC(=S)c1ccc[n+]([C@@H]2O[C@@H](COP(=O)([O-])OP(=O)(O)OC[C@H]3O[C@@H](n4cnc5c(N)ncnc54)[C@H](OP(=O)(O)O)[C@@H]3O)C(O)C2O)c1 (some centres not stated)
inactive: [1] | [2] | [3] | [4] | [5] | [7]

CCCCC#Cc1nc(NC)c2ncn([C@@H]3O[C@H](CO)[C@@H](O)[C@H]3O)c2n1
inactive: [1] | [2] | [3] | [4] | [5] | [7]

Cc1nc2sccn2c(=O)c1CCN1CCC(=C(c2ccccc2)c2ccc(F)cc2)CC1
not listed: [8] | [9] | [10]
inactive: all other assays above

C#C[C@]1(O)CC[C@H]2[C@@H]3CCC4=Cc5oncc5CC4(C)[C@H]3CCC21C (some centres not stated)
inactive: [1] | [2] | [3] | [4] | [5] | [7]

CO/N=C(\C(=O)N[C@@H]1C(=O)N2C(C(=O)O)=C(COC(C)=O)CS[C@H]12)c1csc(N)n1
active: [9] 8.49 µM
not listed: [8] | [10]
inactive: all other assays above

CCC1C(=O)OCC1Cc1cncn1C (configuration not stated)
not listed: [8] | [9] | [10]
inactive: all other assays above

O=C(c1cc(O)c(O)c([N+](=O)[O-])c1)c1ccccc1F
not listed: [8] | [9] | [10]
inactive: all other assays above

CNc1ncnc2c1ncn2[C@@H]1O[C@H](CO)[C@@H](O)[C@H]1O
inactive: [1] | [2] | [3] | [4] | [5] | [7]

O=C(c1ccc(OCCCc2cnc[nH]2)cc1)C1CC1
not listed: [8] | [9] | [10]
inactive: all other assays above

Nc1nc(SCc2ccc([N+](=O)[O-])cc2)c2ncn([C@@H]3O[C@H](CO)[C@@H](O)[C@H]3O)c2n1
inactive: [1] | [2] | [3] | [4] | [5] | [7]

CCCCCCCCCCCCCCCCCC(=O)OC(CC(=O)O)C[N+](C)(C)C (configuration not stated)
inactive: [1] | [2] | [3] | [4] | [5] | [7]

N#C/C(=C\c1c[nH]c2ccccc12)C(=O)c1ccc(O)c(O)c1
inactive: [1] | [10] | [3] | [5] | [7]

C[C@@H](CN1CCC(Cc2ccccc2)CC1)[C@@H](O)c1ccc(O)cc1
inactive: [1] | [3] | [4] | [5] | [6] | [7]

CN1CC(=O)N/C1=N/C(=O)Nc1cccc(Cl)c1
not listed: [4] | [8] | [10]
inactive: all other assays above

Nc1ncnc2c1c(I)cn2[C@@H]1C[C@H](N)[C@@H](O)[C@H]1O
inactive: [1] | [3] | [4] | [5] | [7]

COc1cc(OC)c(/C=C2/C(=O)Nc3ccccc32)c(OC)c1
inactive: [1] | [2] | [3] | [5] | [7]
